Common to all, as to format: functional
For experiment [1], the system named is Plasmodium falciparum. Nature of the experiment: GSK_TCMDC: Inhibition of Plasmodium falciparum 3D7 in whole red blood cells, using parasite LDH activity as an index of growth. Test compounds present at 2uM.
Experiment [2] concerns Plasmodium falciparum. Nature of the experiment: GSK_TCMDC: Inhibition of Plasmodium falciparum Dd2 in whole red blood cells, using parasite LDH activity as an index of growth. Test compounds present at 2uM.
In another experiment the test system is HepG2. Nature of the experiment: GSK_TCMDC: Percent inhibition of human HepG2 cell line. Test compounds present at 10uM.

Broadly, the Inhibition is the relative decrease from the control value, in per cent. A low value points to little suppression.

Structures are written as SMILES.

As to `COc1ccc(CCN(C)CCOc2ccc(NC(=O)COc3ccc4sc5ccccc5c(=O)c4c3)cc2)cc1OC`, the Inhibition in the experiment with Plasmodium falciparum [1] is 100%; in the experiment with Plasmodium falciparum [2], 91%; in the experiment on HepG2, 99%.

Regarding `CCCC(=O)Nc1ccc(OCCN(Cc2ccccc2OC(F)(F)F)c2ccc(C(F)(F)F)c(C#N)c2)cc1`, the Inhibition in the experiment with Plasmodium falciparum [1] was 85%; in the experiment with Plasmodium falciparum [2], 97%; in the experiment with HepG2, 0%.

Take `CC1(CCCCN2CCC(Oc3ccc(F)cc3F)CC2)C(=O)Nc2ccccc21.Cl` (stereo not given): the Inhibition worked out at 99% with Plasmodium falciparum [1], 6% in the experiment on Plasmodium falciparum [2] and 6% in the experiment with HepG2.

In the case of `Fc1ccc(CNc2nc(-c3ccc(F)c(C(F)(F)F)c3)n(-c3cccc(C(F)(F)F)c3)n2)cc1`, the values for the Inhibition in the experiment on Plasmodium falciparum [1], in the experiment with Plasmodium falciparum [2] and in the experiment with HepG2 were 95%, 80% and 0%, respectively.

On to `COc1cc(Br)c(NC(=O)Nc2ccc(C(F)(F)F)c(O[C@@H]3CCN(C)C3)c2)cc1OC.Cl`, for which the Inhibition was 97% in the experiment with Plasmodium falciparum [1], 27% with Plasmodium falciparum [2] and 10% with HepG2.

Turning to `CCOC(=O)c1cnc2cc(N3CCCC3)c(Cl)cc2c1OCC`, the Inhibition is 97% in the experiment on Plasmodium falciparum [1], 97% with Plasmodium falciparum [2] and 0% in the experiment on HepG2.

As to `Cl.Nc1nc(N)c2c(ccc3c2cnn3S(=O)(=O)N2CCCC2)n1`, the Inhibition is reported as 93% in the experiment with Plasmodium falciparum [1], 3% in the experiment with Plasmodium falciparum [2] and 70% in the experiment with HepG2.

For the molecule `Cc1ccc(N2CCc3c(-c4cc5cccnc5nc4C)cc(C)nc32)c(Cl)c1.O=C(O)C(F)(F)F`, the values for the Inhibition with Plasmodium falciparum [1], in the experiment on Plasmodium falciparum [2] and in the experiment with HepG2 were 96%, 90% and 0%, respectively.

As for `CCN(CCCN1CCCCC1)c1cc(C)nc(Nc2cc(Br)ccc2C)n1.O=C(O)C(F)(F)F`, the Inhibition in the experiment with Plasmodium falciparum [1] worked out at 98%; in the experiment on Plasmodium falciparum [2] it was 39%; in the experiment with HepG2 it was 32%.

Consider `Fc1ccc(Nc2ccnc3cc(-c4cccc(CN5CCCCC5)c4)ccc23)c(Cl)c1`, for which the Inhibition in the experiment with Plasmodium falciparum [1] turned out to be 91%; in the experiment with Plasmodium falciparum [2], 58%; with HepG2 it was 3%.

Turning to `COc1ccc2c(=NN=Cc3cccc(Cl)c3)cc(C)[nH]c2c1`, the Inhibition with Plasmodium falciparum [1] turned out to be 100%; in the experiment on Plasmodium falciparum [2], 99%; in the experiment with HepG2, 3%.

Regarding `O=C(Nc1cccc(-c2cccc(-c3nc4ccccc4[nH]3)c2)c1)c1cccnc1`, the figures for the Inhibition in the experiment on Plasmodium falciparum [1], with Plasmodium falciparum [2] and in the experiment with HepG2 were 95%, 14% and 12%, respectively.

Turning to `CCN(CC)CCCC(C)Nc1c(-c2ccc(Br)cc2)cnc2ccccc12` (stereo not given), the results for the Inhibition with Plasmodium falciparum [1], in the experiment on Plasmodium falciparum [2] and in the experiment with HepG2 were 100%, 95% and 7%, respectively.

For `COc1ccccc1CN1CCC(NC(=O)c2ccc(-c3ccc(N(C)C)cc3)s2)CC1.O=C(O)C(F)(F)F`, the Inhibition amounted to 90% in the experiment with Plasmodium falciparum [1], 38% in the experiment on Plasmodium falciparum [2] and 29% in the experiment on HepG2.

For the molecule `COc1ccccc1N1CCN(c2cccc3c2nc(-c2cncc(C#N)c2)n3CCNCc2ccccc2)CC1.O=C(O)C(F)(F)F`, the Inhibition is 100% in the experiment with Plasmodium falciparum [1], 81% in the experiment with Plasmodium falciparum [2] and 0% in the experiment with HepG2.

As to `CC(=O)Nc1nc(C(=O)Nc2cccc(-c3ccc4c(cnn4CC4CC4)c3)c2)cs1`, the Inhibition with Plasmodium falciparum [1] is on record as 95%; in the experiment with Plasmodium falciparum [2], 67%; with HepG2 it was 16%.

For the molecule `Cc1ccc(-c2cc(C(=O)Nc3ccc(S(=O)(=O)N4CCCCC4)cc3)[nH]n2)c(O)c1`, the results for the Inhibition with Plasmodium falciparum [1], in the experiment on Plasmodium falciparum [2] and with HepG2 were 97%, 92% and 6%, respectively.

For the molecule `CCOc1cc(C(=O)Nc2cccnc2)ccc1-c1nc2cc(Cl)c(Cl)cc2[nH]1`, the Inhibition in the experiment on Plasmodium falciparum [1] was found to be 100%; in the experiment with Plasmodium falciparum [2] it was 70%; with HepG2, 9%.

In the case of `Cc1ccc(S(=O)(=O)NC2=NC(=N)N(OCc3ccc(Cl)c(Cl)c3)C(C)(C)N2)cc1`, the Inhibition was found to be 88% in the experiment with Plasmodium falciparum [1], 0% in the experiment on Plasmodium falciparum [2] and 0% in the experiment on HepG2.

`C#CCNCc1ccc(-c2ccc(-c3nc4cc(C(F)(F)F)ccc4[nH]3)s2)cc1.O=C(O)C(F)(F)F`: the Inhibition with Plasmodium falciparum [1] stood at 98%; in the experiment on Plasmodium falciparum [2] it was 28%; in the experiment with HepG2, 37%.

Take `Cc1ccc(CNC(=O)[C@H](Cc2ccccc2)Nc2cc(C)nc(NCc3ccccc3C)n2)cc1.O=C(O)C(F)(F)F`: the Inhibition in the experiment on Plasmodium falciparum [1] is 97%; in the experiment with Plasmodium falciparum [2] it was 50%; in the experiment on HepG2, 23%.

On to `Cn1c(N)c(C(=O)CSc2ncc(-c3ccc(F)cc3)n2Cc2ccccc2)c(=O)n(C)c1=O`, for which the Inhibition was 88% in the experiment with Plasmodium falciparum [1], 66% in the experiment on Plasmodium falciparum [2] and 11% in the experiment on HepG2.

Consider `Cl.NC(=O)c1cccc(Nc2nccc(Nc3ccc(Oc4cccc5ccccc45)cc3)n2)c1`, for which the Inhibition amounted to 94% in the experiment with Plasmodium falciparum [1], 22% with Plasmodium falciparum [2] and 0% with HepG2.

In the case of `CN(C)Cc1cc2c(O)c(Cc3ccccc3)ccc2o1`, the Inhibition with Plasmodium falciparum [1] turned out to be 85%; in the experiment with Plasmodium falciparum [2], 69%; with HepG2, 3%.

Take `O=C(NCCCCCN1CCC(c2ccc(O)cc2)CC1)c1ccc(-c2ccccc2)cc1`: the Inhibition in the experiment on Plasmodium falciparum [1] was found to be 92%; with Plasmodium falciparum [2], 0%; in the experiment with HepG2, 28%.

In the case of `CN(C)CCC(O)(c1ccc(Br)cc1)c1cccnc1` (stereo not given), the results for the Inhibition with Plasmodium falciparum [1], in the experiment on Plasmodium falciparum [2] and in the experiment with HepG2 were 96%, 1% and 22%, respectively.

In the case of `FC(F)(F)c1ccc2[nH]c(-c3cccc(-c4cccc(CNCC5CCCO5)c4)c3)nc2c1.O=C(O)C(F)(F)F` (stereo not given), the Inhibition stood at 100% in the experiment on Plasmodium falciparum [1], 96% with Plasmodium falciparum [2] and 23% in the experiment with HepG2.

`CCc1ccc(CN(Cc2ccc(C)cc2)Cc2ccc(NC(C)=O)cc2)cc1`: the Inhibition was 89% in the experiment on Plasmodium falciparum [1], 79% in the experiment on Plasmodium falciparum [2] and 6% in the experiment with HepG2.

Turning to `COc1ccccc1C1CCN(C2CCC(NC(=O)/C=C/c3cccc(Cl)c3F)CC2)CC1` (stereo not given), the Inhibition in the experiment on Plasmodium falciparum [1] is 96%; with Plasmodium falciparum [2] it was 19%; in the experiment on HepG2, 50%.

As for `CNCCCn1c(N(C)C)nc2cc(-n3cnc4cc(-c5ccc(Cl)cc5)sc4c3=O)ccc21.O=C(O)C(F)(F)F`, the Inhibition with Plasmodium falciparum [1] was 86%; with Plasmodium falciparum [2], 27%; in the experiment on HepG2, 39%.
